# Measurements as given in the supplement of paper PMC3842684.
# Tested on: P. falciparum NF54-pfs16-GFP late (IV-V) stage gametocytes
# Assay: relative % inhibition of viable gametocyte number; higher = more gametocytocidal
# Conditions: 5 µM; stage: late (IV-V) gametocyte; incubation 72 h
# Procedure, shortened: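 NF54 pfs16-GFP gametocytes, magnet-isolated at early (I/IIa, day 2) or late (day 8) stage, were plated at 10% parasitaemia, 0.1% haematocrit in 384-well poly-D-lysine imaging plates with compound in duplicate at 5 or 0.5 µM. Plates were incubated 72 h at 37°C, 5% CO2, 5% O2, then overnight with MitoTracker Red. Confocal imaging counted elongated GFP objects with MitoTracker signal above cut-off as viable gametocytes. Relative inhibition was normalised to in-plate vehicle and positive-control wells.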
row,SMILES,relative % inhibition
1,COc1ccc(CCN2CCC(CN(C)Cc3cnn(-c4ccccc4)c3)CC2)cc1,-5.77%
2,COc1ccc2c(=O)cc(C(Cl)(Cl)Cl)oc2c1,15.5%
3,O=C1c2ccc3c4c(ccc(c24)C(=O)N1CCCCO)C(=O)N(CCCCO)C3=O,4.35%
4,COc1ccc(Nc2cc(C)nc(NCc3ccccc3)n2)cc1,36%
5,O=C(Nc1nc(-c2ccccn2)cs1)c1ccccc1Br,68.6%
6,COc1ccc(C(C)=O)cc1N1C(=O)C2C(C1=O)C1(c3ccccc3)C(=O)C2(c2ccccc2)C(c2ccc(C)cc2)=C1c1ccc(C)cc1 (centres undefined),73.1%
7,CC(C)(C)c1ccc(C(=O)Nc2nc3ccccc3s2)cc1,2.42%
8,COc1ccc(Nc2nc(NN=Cc3ccc(O)cc3)nc(Nc3ccc([N+](=O)[O-])cc3)n2)cc1,31.8%
9,CCOc1cccc(C(=O)Nc2ccc(-c3nc4ccccc4[nH]3)cc2)c1,17.9%
10,CN1CCN(c2c3c(c(C#N)c4nc5ccccc5n24)CCC3)CC1,-8.14%
11,CCOC(=O)c1ccc2nc(-c3ccccc3)cc(O)c2c1,102%
12,Fc1ccc2[nH]c3c(NCCCN4CCOCC4)ncnc3c2c1,22.9%
13,O=C(NC1CCN(Cc2ccccc2)CC1)c1cc(-c2cccnc2)nc2ccc(Cl)cc12,-0.963%
14,CC(C)(C)CC(C)(C)NCC(O)COc1ccc(Cl)cc1Cl (centres undefined),114%
15,COc1ccc(C2c3ccc4ccccc4c3Oc3ncn(CCCN(C)C)c(=N)c32)cc1 (centres undefined),115%
16,O=C(Nc1cccc(C(F)(F)F)c1)c1cc(Cl)ccc1O,30.1%
17,Cc1ccc(-c2cc3c(nn2)-c2ccccc2C3=O)cc1,70.6%
18,CCCCOC(=O)c1ccc(Nc2cc(C)nc3ccc(OC)cc23)cc1,18.5%
19,Nc1ccc(-c2nc3cc(Cc4ccc5[nH]c(-c6ccc(N)cc6)nc5c4)ccc3[nH]2)cc1,85.1%
20,O=C(Nc1cccc(C2=NCCN2)c1)Nc1cccc(C2=NCCN2)c1,-30.3%

row,SMILES,relative % inhibition
1,CCCCc1c(C)nc2c(OC)cccc2c1O,63.9%
2,O=C(Nc1ccc(-c2nc3ccccc3[nH]2)cc1)c1ccc(Cl)c(Cl)c1,-12%
3,CCCc1c(C)nc2ccccc2c1O,72.3%
4,COc1ccc2nc(N)nc(C)c2c1,-4.54%
5,O=C(Nc1ccsc1C(=O)NC1CCCCC1)c1ccc(F)cc1,-23.6%
6,Cc1cc(N2CCN(C3CCCC3)CC2)n2c(nc3ccccc32)c1C#N,6.77%
7,COc1ccc(OC)c(C2C3=C(CC(C)(C)CC3=O)N(c3ccc(Cl)c(Cl)c3)C3=C2C(=O)CC(C)(C)C3)c1,79.2%
8,CCn1c(CN2CCN(Cc3ccccc3)CC2)nc2cc(NC(=O)c3cccs3)ccc21,50.7%
9,COc1ccc(C=C2SC(Nc3ccccc3)=NC2=O)cc1,61.6%
10,COc1ccc(C2=C(c3ccc(OC)cc3)C3(c4ccccc4)C(=O)C2(c2ccccc2)C2C(=O)N(c4ccc(C)cc4)C(=O)C23)cc1 (centres undefined),28.5%
11,Oc1c(CN2CCN(c3ccccc3F)CC2)cc(Br)c2cccnc12,79.5%
12,COc1ccc(C2N(C)c3ccccc3N2C)cc1,-2.47%
13,CC(C)CCNCC(O)Cn1c2ccccc2c2ccccc21 (centres undefined),82.9%
14,CCCn1c(=N)c(C(=O)NC2CCCCC2)cc2c(=O)n3cccc(C)c3nc21,8.02%
15,O=c1nc(C=Cc2ccc(Cl)cc2)oc2ccccc12,19.3%
16,COC(=O)c1ccc(C2C3=C(O)CC(c4ccc(F)cc4)CC3=Nc3ccccc3N2C(=O)c2ccccc2)cc1 (centres undefined),98.4%
17,CCCCCn1c(=N)n(CC(O)COc2cccc(C)c2)c2ccccc21 (centres undefined),56%
18,COc1ccc(N2CCN(C(CNC(=O)CC(C)(C)C)c3ccc4c(c3)OCO4)CC2)cc1 (centres undefined),25.6%
19,Nc1ccc(-c2nc3cc(Oc4ccc(Oc5ccc6[nH]c(-c7ccc(N)cc7)nc6c5)cc4)ccc3[nH]2)cc1,32.9%
